Measurements published in the supplement of paper PMC8253809.
Where “and” joins values, the source holds several entries; their conditions need not be identical. Identical values can stand only once.

Experiments:
Assay in all cases: growth inhibition (% activity, log2 RLU normalised to DMSO / staurosporine); higher = more growth inhibition
Conditions in all cases: 33 µM
DIPGX29 = system: DIPGX29 (H3.3 K27M diffuse intrinsic pontine glioma line)
Procedure, shortened: (§1)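 For each approved drug, the growth-inhibition value is the replicate median of per-plate normalised CellTiter-Glo data. Luminescence was log2-transformed and expressed as % activity between solvent and positive control wells. Drugs were applied in triplicate at a single final concentration of about 33 μM for 7 days at 37 °C, 5% CO2 to pHGG cell lines and H9-derived neural stem cells.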

DIPGX37 = system: DIPGX37 (H3.3 K27M diffuse intrinsic pontine glioma line)
Procedure, shortened: as §1

DIPGX7 = system: DIPGX7 (H3.3 K27M diffuse intrinsic pontine glioma line)
Procedure, shortened: as §1

DIPGX9 = system: DIPGX9 (diffuse intrinsic pontine glioma line)
Procedure, shortened: as §1

HGGX39 = system: HGGX39 (paediatric high-grade glioma line)
Procedure, shortened: as §1

HGGX6 = system: HGGX6 (H3.3 G34R paediatric high-grade glioma line)
Procedure, shortened: as §1

HNSC = system: HNSC
Procedure, shortened: as §1

SUDIPGIV = system: SUDIPGIV (diffuse intrinsic pontine glioma line)
Procedure, shortened: as §1

SUDIPGVI = system: SUDIPGVI (diffuse intrinsic pontine glioma line)
Procedure, shortened: as §1

SUDIPGXIII = system: SUDIPGXIII (diffuse intrinsic pontine glioma line)
Procedure, shortened: as §1

Structure (SMILES)	growth inhibition (DIPGX29)	growth inhibition (DIPGX37)	growth inhibition (DIPGX7)	growth inhibition (DIPGX9)	growth inhibition (HGGX39)	growth inhibition (HGGX6)	growth inhibition (HNSC)	growth inhibition (SUDIPGIV)	growth inhibition (SUDIPGVI)	growth inhibition (SUDIPGXIII)
COC(=O)Nc1nc2cc([S+]([O-])c3ccccc3)ccc2[nH]1 (stereo not given)	4.96%	6.45%	4.77%	5.87%	4.89%	4.72%	19.2%	6.67%	5.46%	0.605%
O=C(N[C@H](CO)[C@H](O)c1ccc([N+](=O)[O-])cc1)C(Cl)Cl	-0.766%	2.12%	-0.167%	-0.0638%	1.67%	-1.13%	3.64%	-0.734%	0.976%	-0.883%
C[C@@H](c1ncncc1F)[C@](O)(Cn1cncn1)c1ccc(F)cc1F	0.619%	-0.0255%	0.392%	0.104%	0.756%	-0.00667%	1.22%	-1.27%	-1.71%	-0.404%
O=c1c(-c2ccc(O)cc2)coc2cc(O)cc(O)c12	0.891%	2.29%	2.16%	4.34%	4.09%	2.54%	3.99%	-1.2%	0.172%	-2.36%
Cn1c(CNc2ccc(C(=N)N)cc2)nc2cc(C(=O)N(CCC(=O)O)c3ccccn3)ccc21	0.681%	3.45%	1.05%	3.29%	2.01%	-1.53%	6.58%	1.54%	0.719%	-0.457%
COc1cnc(NS(=O)(=O)c2ccc(N)cc2)nc1	-0.629%	0.775%	-0.856%	0.181%	-0.248%	0.442%	0.00282%	-1.59%	0.403%	1.01%
O=C(O)C1(C(=O)O)CCC1.[NH2-].[NH2-].[Pt+2]	-2.53%	0.00905%	-1.49%	-0.992%	-2.69%	-4.21%	4.08%	-3.4%	-3.41%	-0.0982%
COC(=O)C1=C(C)NC(C)=C(C(=O)OCCN(C)Cc2ccccc2)C1c1cccc([N+](=O)[O-])c1 (stereo not given)	1.83%	4.39%	2.64%	2.12%	6.81%	0.277%	13%	3.58%	-1.74%	2.92%
NC(=O)c1cnccn1	-1.43%	0.819%	-1.41%	-0.339%	-2.81%	1.4%	-0.255%	-2.49%	0.0834%	1%
Clc1ccc(CSC(Cn2ccnc2)c2ccc(Cl)cc2Cl)cc1 (stereo not given)	3.26%	-0.102%	3.59%	1.99%	11.1%	8.31%	9.42%	16.1%	3.55%	10.8%
CN1CCN(c2c(F)cc3c(=O)c(C(=O)O)cn(CCF)c3c2F)CC1	1.06%	4.17%	2.04%	2.14%	2.42%	-0.149%	5.69%	2.18%	2.45%	-2.39%
CC(=O)Oc1cc2c(s1)CCN(C(C(=O)C1CC1)c1ccccc1F)C2 (stereo not given)	0.962%	-2.57%	1.32%	-0.813%	0.291%	-2.02%	0.528%	-0.967%	-3.04%	-1.75%
COc1ccc(CC(C)NCC(O)c2ccc(O)c(NC=O)c2)cc1 (stereo not given)	-0.234%	-0.809%	0.814%	0.302%	3.66%	0.0101%	6.49%	0.93%	1.33%	-1.79%
COc1cc2nc(N3CCN(C(=O)c4ccco4)CC3)nc(N)c2cc1OC	7.72%	-2.22%	1.17%	3.48%	-0.781%	18.9%	-0.602%	-3.54%	-4.38%	-1.72%
CCCCNc1cc(C(=O)O)cc(S(N)(=O)=O)c1Oc1ccccc1	-3.49%	-2.83%	-0.851%	-2.74%	-2.98%	-3.62%	-3.52%	-5.34%	-8.55%	-2.43%
CCOc1nc2cccc(C(=O)OC(C)OC(=O)OC3CCCCC3)c2n1Cc1ccc(-c2ccccc2-c2nn[nH]n2)cc1 (stereo not given)	-1.79%	-1.28%	-1.84%	-0.119%	-0.661%	0.0529%	-2.55%	-3.13%	-3.95%	-0.781%
CCCCC(=O)O[C@H]1CC[C@H]2[C@@H]3CCc4cc(O)ccc4[C@H]3CC[C@]12C	2.95%	4.39%	2.96%	8.03%	1.99%	-1.05%	72.8%	2.52%	-2.97%	1.55%
CCCC(=O)Nc1ccc(OCC(O)CNC(C)C)c(C(C)=O)c1 (stereo not given)	-1.23%	-0.501%	-1.01%	-0.6%	-0.175%	0.315%	-4.5%	-0.848%	-2.3%	-1.79%
CC(C)(C)NCC(O)c1ccc(O)c(CO)c1 (stereo not given)	-2.88%	-1.32%	-0.0436%	-1.85%	-1.15%	1.2%	-1.34%	1.26%	-4.26%	1.25%
CCCN[C@H]1CCc2nc(N)sc2C1	-1.19% and -0.0554%	-0.814% and -5.15%	-0.691% and -0.331%	-0.203% and -1.15%	-0.555% and -2.37%	3.71% and 0.0769%	-2.69% and 0.0733%	-0.717% and -1.61%	-0.616% and -4.53%	-6.77% and -0.361%
CC1(C)S[C@@H]2[C@H](NC(=O)[C@H](N)c3ccc(O)cc3)C(=O)N2[C@H]1C(=O)O	-2.54% and 1.43%	-2.93% and 3.86%	-1.48% and 1.69%	0.486% and 1.84%	0.0264% and 2.87%	0.163% and 3.37%	-3.3% and 1.46%	-1.85% and 0.698%	-2.12% and 2.79%	7.41% and 0.66%
CCOCC(O)COc1ccc(NC(=O)CC[S+](C)C)cc1 (stereo not given)	-1.2%	-0.984%	-0.388%	0.757%	-1.5%	-2.39%	-2.31%	-1.12%	-0.872%	0.764%
